Among the data in PubChem BioAssay (NCI) are growth values, retold here.

Experiment in all cases: NCI-60 one-dose screen, 48 h (100 = growth as untreated, 0 = no growth, -100 = all killed)
What all share (settings): 10 µM unless noted

The test system of experiment [1] is NCI-H23 lung.
The test system of experiment [2] is NCI-H226 lung.
In experiment [3] the test system is NCI-H322M lung.
Experiment [4] deals with HOP-62 NSCLC.
Experiment [5] deals with NCI-H460 lung.
The subject of experiment [6] is HOP-92 NSCLC.
Experiment [7] relates to A549/ATCC NSCLC.
Experiment [8] concerns 786-0 renal.
Experiment [9] deals with COLO 205 colon.
Experiment [10] relates to DU-145 prostate.
Experiment [11] concerns K-562 leukemia.
Experiment [12] concerns MALME-3M melanoma.
Experiment [13] relates to MDA-MB-231 breast.
Experiment [14] deals with RXF 393 renal.
The subject of experiment [15] is SF-268 CNS.
Experiment [16] has as its system SF-295 CNS.
Experiment [17] deals with SF-539 CNS.
Experiment [18] deals with UACC-257 melanoma.
In experiment [19] the test system is M14 melanoma.
In experiment [20] the test system is NCI-H522 lung.

Compounds without any hit were thinned out: in the full panel of roughly 83,000, 20% have a hit.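 Negative percent growth values reflect cell death: -40 means 40% of the cells present at the start died, and -100 means all died.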 Values without a mark were called inactive. Activity calls are given as the source filed them. Rule for the calls: active = growth percent below 10; inactive = the rest.

`CNC(=O)NCC1OC(n2cnc3c(NC(=O)Nc4ccccc4)ncnc32)C2OC(=O)CC12` (stereo not drawn): the growth in experiment [1] is 90.2%; in experiment [2], 99.2%; in experiment [3] it was 101%; in experiment [4] it was 94.2%; in experiment [5], 114%; in experiment [6] it was 71.2%. In addition, the growth in experiment [7] was 120%; in [8] it was 98.3%; in experiment [9], 110%; in experiment [10], 110%; in experiment [11], 81.1%; in experiment [12] it was 100%. Also, the growth in experiment [13] was 98.9%; in [14] it was -22.7% (active); in [15], 99.7%; in [16], 103%; in experiment [17], 104%; in experiment [18], 125%.
As to `C=C1C(=O)O[C@H]2[C@H]1CC/C(COC(=O)NCc1ccc(Cn3c(=O)sn(-c4ccc(I)cc4)c3=O)cc1)=C\CC[C@@]1(C)O[C@@H]21`, the growth is 94.8% in experiment [1]; 89.6% in [2]; 101% in [3]; 97.8% in experiment [4]; 91.9% in experiment [5]; 54.9% in experiment [6]. The growth in [7] is 94.9%; in experiment [8] it was 75.2%; in [9], 36.9%; in [10], 47.9%; in [11], 7.33% (active); in experiment [12] it was 82.3%. In addition, the growth is 73.5% in experiment [13]; 61.2% in [14]; 87.1% in [15]; 99.8% in experiment [16]; 98.7% in experiment [17]; 75.7% in [18]. The growth in experiment [19] is 73.1%.
On to `CN1C(=O)/C(=C/c2ccc(C(=O)Nc3ncc(Cc4cccc(C(F)(F)F)c4)s3)cc2)SC1=S`, for which the growth in experiment [1] is 37.5%; in experiment [2], 58%; in experiment [3] it was 69.5%; in experiment [4], 58.5%; in experiment [5], 30.1%; in experiment [6], 27.3%. In addition, the growth in experiment [7] was 47.4%; in [8], 65%; in experiment [9], 53%; in [10], 68.5%; in experiment [11], 48.2%; in [12], 32.2%. Further, the growth in [13] was 69.1%; in experiment [14], 26.9%; in [15], 59.3%; in experiment [16], 26.4%; in [17], 56.3%; in experiment [18], 71.7%. In experiment [19], the growth was 16.4%.
As for `Nc1nc2ccccc2c2c(=O)c3cc(Cl)ccc3sc12`, the growth in [1] was 87.5%; in experiment [2], 92.7%; in experiment [3], 91.8%; in [4] it was 89.7%; in experiment [5], 86.2%; in experiment [6], 81.3%. Besides, the growth in [20] was 93.4%; in [7], 93.9%; in [8] it was 98.5%; in experiment [9] it was 114%; in [10], 14.6%; in [11], 96.1%. In addition, the growth in experiment [12] was 108%; in experiment [13], 84.7%; in experiment [14], 108%; in experiment [15], 13%; in experiment [16], 96.2%; in [17], 95.5%. Besides, the figures for the growth in [18] and in experiment [19] were 99.1% and 105%, respectively.
`CSc1nc2ccc(C)cc2cc1/C=C1/C=C(c2ccccc2)NC1=O`: the growth is 75.2% in experiment [1]; 69.4% in experiment [2]; 65.8% in experiment [3]; 72.8% in [4]; 19.2% in [5]; 36.4% in [6]. The growth in experiment [7] was 47.2%; in experiment [8], 2.66% (active); in [9] it was 69.8%; in experiment [10] it was 47.4%; in [11], 41.3%; in [12] it was 40.4%. Moreover, the growth is 38.5% in [13]; 79.1% in experiment [14]; 66.3% in experiment [15]; 36.7% in [16]; 39.5% in [17]; 80% in experiment [18]. For the same compound, the growth in experiment [19] is 64.1%.
As for `O=C1C=CC2(O)OC/C(=C\c3ccccc3)C(O)=C2C1=O` (stereo not drawn), the growth is 36.1% in [1]; 81% in experiment [2]; 72.2% in experiment [3]; 5.5% (active) in [4]; 29.1% in [5]; -3.3% (active) in experiment [6]. For the same compound, the growth is -73.1% (active) in experiment [20]; 42.2% in [7]; -41.3% (active) in [8]; 36.2% in experiment [9]; 24.2% in experiment [10]; 5.02% (active) in [11]. The growth was -37.8% (active) in experiment [12]; -22.4% (active) in experiment [13]; -64.7% (active) in [14]; 19.1% in [15]; 74.8% in [16]; -38.8% (active) in experiment [17]. In addition, the growth in experiment [18] was 65.9%; in experiment [19], 27%.
Turning to `CC/C(=C(/c1ccc(O)cc1)c1ccc(OCCN2CCCCC2)cc1)c1ccc(OC)cc1`, the growth was 79.2% in experiment [1]; 103% in experiment [2]; 90.2% in experiment [3]; 83.5% in [4]; 57.4% in [5]; 70.2% in experiment [6]. Further, the growth was 64.4% in experiment [7]; 57.1% in [8]; -28.9% (active) in experiment [9]; 71.3% in experiment [10]; -30.8% (active) in experiment [11]; -28.3% (active) in [12]. Also, the growth is 55.1% in [13]; 68.4% in [14]; 62.6% in experiment [15]; 86.9% in [16]; 86.3% in [17]; 81% in [18]. Besides, the growth in [19] is -61.2% (active).
`O=[N+]([O-])c1ccccc1Sc1ccccc1[N+](=O)[O-]`: the growth in experiment [1] was 93.7%; in experiment [2] it was 98.5%; in [3] it was 91.4%; in experiment [4] it was 92.8%; in [5], 103%; in [6], 78.6%. The growth in experiment [7] was 87.2%; in [8], 93.4%; in experiment [9], 110%; in [10], 104%; in [11], 97.5%; in [12] it was 92.4%. The growth in [13] is 105%; in experiment [14], 98.1%; in experiment [15], 88%; in experiment [16], 101%; in [17], 94.8%; in experiment [18], 107%. Moreover, the growth in experiment [19] was 100%.
